Laboratory results published in PubChem BioAssay (NCATS).
Records with an inconclusive call do not appear. Active and inactive are the calls of the source.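 Rule for the calls, unless noted: active = compounds whose dose series gives a full or clear partial fitted curve of increased nuclear translocation; inconclusive = weak partial curve or effect only at the top dose; inactive = no dose-dependent translocation response.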

Test system: not listed separately
Experiment: Stat Signaling Pathway (AID 446; active = well fitted curve in either direction with a large enough effect, not every such curve was filed as active;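 note: ME-180 cervical cancer cells given 40 pM IL-6 alongside compound; SIE-controlled beta-lactamase reporter measured as 460/530 nm FRET emission ratio; % is set by controls: 0 for no effect and ±100 for the full control effect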)
Conditions: ME-180 SIE beta-lactamase reporter, IL-6 stimulated, 5 h; at 7.69 µM (top of the series) unless noted
In short: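 Reporter line: ME-180 cervical carcinoma, SIE-beta-lactamase. Treatment: compound with 40 pM IL-6, 5 hrs, 37 C, in low-serum OPTI-MEM with 10 mM HEPES pH 7.3. Detection: 460/530 nm fluorescence.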

activity, negative = inhibition, inactive:
COCCn1c(=O)c(-c2ccc(Cl)cc2)nc2cnc(OCc3ccccc3)nc21 -2.08%
CN1CCN(c2ncncc2-c2ccccc2C(F)(F)F)CC1 0.819%
Cc1ccccc1-c1nccc(Nc2ccc(F)cc2)n1 -11%
COCCn1c(=O)c(-c2ccc(Cl)cc2)nc2cnc(OC)nc21 -10.9%
Cc1nc2cnc(N3CCNCC3)nc2n(CCc2ccccc2)c1=O -13.8%
CN1CCN(c2ncnc3ccc(-c4ccccc4C#N)cc23)CC1 19.8%
CN1CCN(c2ncc3nc(CCc4ccccc4)c(=O)n(Cc4ccc(F)cc4)c3n2)CC1 -1.54%
N#CCCn1c(=O)c(-c2ccc(Cl)cc2)nc2cnc(OCc3ccccc3)nc21 1.91%
COc1ccc(Oc2ncc3nc(-c4cccs4)c(=O)n(CCC#N)c3n2)cc1 -11.5%
COc1ccc(Oc2ncc3nc(CCc4ccccc4)c(=O)n(C[C@H]4CCCO4)c3n2)cc1 -17.3%
O=c1cnc2cnc(N3CCNCC3)nc2n1Cc1cccs1 0.322%
COc1ccc(CNc2ncnc3ccc(-c4ccccc4OC)cc23)c(OC)c1 -2.99%
Clc1ccccc1-c1nc(N2CCNCC2)c2ccccc2n1 9.64%
COCCn1c(=O)c(CCc2ccccc2)nc2cnc(N3CCN(C)CC3)nc21 -8.57%
COc1cccc(Cn2c(=O)c(C)nc3cnc(N4CCNCC4)nc32)c1 -3.45%
O=c1c(-c2ccc(Cl)cc2)nc2cnc(Oc3ccccc3)nc2n1C1CC1 -4.95%
COc1cccc(-c2nc(N3CCN(C)CC3)c3ccccc3n2)c1 -2.04%
COc1ccc(-n2c(=O)cnc3cnc(N4CCNCC4)nc32)cc1 -6.65%
O=C(c1cc(C(F)(F)F)cc(C(F)(F)F)c1)N1CCC2(CC1)CCN(c1ccncc1)CC2 16.4%
O=c1cnc2cnc(N3CCNCC3)nc2n1Cc1ccc(F)cc1 -2.57%
Cc1noc(C)c1-c1nc(N2CCNCC2)c2ccccc2n1 13.9%
CN(C)c1ccc(-c2nccc(NCCN3CCOCC3)n2)cc1 11.1%
O=C(c1cc(C(F)(F)F)cc(C(F)(F)F)c1)N1CCC2(CC1)CCN(c1ccccn1)CC2 -1.33%
O=C(Nc1cccc(F)c1)N1CCCC2(CCNCC2)C1 -5.47%
Cc1ccccc1-c1nc(N2CCN(C)CC2)c2ccccc2n1 0.381%
Cn1c(=O)c(CCc2ccccc2)nc2cnc(OCc3ccccc3)nc21 -13%
COc1ccc(Oc2ncc3nc(-c4ccccc4)c(=O)n(C4CC4)c3n2)cc1 -1.16%

Biological target: Glucocorticoid receptor (Homo sapiens) (UniProt P04150)
Sequence (P04150 whole entry, looked up): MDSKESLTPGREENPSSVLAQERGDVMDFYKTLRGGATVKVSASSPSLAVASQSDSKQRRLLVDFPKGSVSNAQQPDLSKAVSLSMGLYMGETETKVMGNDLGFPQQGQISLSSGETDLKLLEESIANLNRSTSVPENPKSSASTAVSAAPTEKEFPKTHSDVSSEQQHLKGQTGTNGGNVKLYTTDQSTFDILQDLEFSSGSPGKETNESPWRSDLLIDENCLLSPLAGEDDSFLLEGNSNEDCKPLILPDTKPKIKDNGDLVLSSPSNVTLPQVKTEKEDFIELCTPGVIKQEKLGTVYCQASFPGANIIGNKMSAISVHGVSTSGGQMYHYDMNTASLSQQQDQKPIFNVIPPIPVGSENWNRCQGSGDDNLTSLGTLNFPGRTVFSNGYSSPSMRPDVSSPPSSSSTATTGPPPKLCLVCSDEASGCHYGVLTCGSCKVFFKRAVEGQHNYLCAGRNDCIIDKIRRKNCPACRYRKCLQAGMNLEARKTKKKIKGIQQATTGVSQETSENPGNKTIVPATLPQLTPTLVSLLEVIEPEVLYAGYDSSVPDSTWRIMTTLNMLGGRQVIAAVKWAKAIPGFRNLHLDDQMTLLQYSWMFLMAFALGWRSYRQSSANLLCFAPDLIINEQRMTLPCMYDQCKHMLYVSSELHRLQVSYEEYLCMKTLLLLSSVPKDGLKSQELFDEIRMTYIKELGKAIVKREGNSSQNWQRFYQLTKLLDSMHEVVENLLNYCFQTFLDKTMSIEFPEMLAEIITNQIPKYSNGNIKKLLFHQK
Experiment: GR-GFP Redistribution (AID 450); note: potency is the fitted concentration of half-maximal effect
Conditions: U2OS GR-GFP nuclear translocation, laser cytometry, 2 h

Potency, inactive:
COCCn1c(=O)c(-c2ccc(Cl)cc2)nc2cnc(OCc3ccccc3)nc21 > 9.22 µM
CN1CCN(c2ncncc2-c2ccccc2C(F)(F)F)CC1 > 46 µM
O=c1c(-c2ccccc2)nc2cnc(N3CCNCC3)nc2n1-c1ccccc1 > 9.22 µM
Cc1ccccc1-c1nccc(Nc2ccc(F)cc2)n1 > 46 µM
COCCn1c(=O)c(-c2ccc(Cl)cc2)nc2cnc(OC)nc21 > 9.22 µM
Cc1nc2cnc(N3CCNCC3)nc2n(CCc2ccccc2)c1=O > 9.22 µM
CN1CCN(c2ncc3nc(CCc4ccccc4)c(=O)n(Cc4ccc(F)cc4)c3n2)CC1 > 9.22 µM
N#CCCn1c(=O)c(-c2ccc(Cl)cc2)nc2cnc(OCc3ccccc3)nc21 > 9.22 µM
COc1ccc(Oc2ncc3nc(-c4cccs4)c(=O)n(CCC#N)c3n2)cc1 > 9.22 µM
COc1ccc(Oc2ncc3nc(CCc4ccccc4)c(=O)n(C[C@H]4CCCO4)c3n2)cc1 > 9.22 µM
O=c1cnc2cnc(N3CCNCC3)nc2n1Cc1cccs1 > 9.22 µM
COc1ccc(CNc2ncnc3ccc(-c4ccccc4OC)cc23)c(OC)c1 > 46 µM
Clc1ccccc1-c1nc(N2CCNCC2)c2ccccc2n1 > 46 µM
COCCn1c(=O)c(CCc2ccccc2)nc2cnc(N3CCN(C)CC3)nc21 > 9.22 µM
COc1cccc(Cn2c(=O)c(C)nc3cnc(N4CCNCC4)nc32)c1 > 9.22 µM
CN1CCN(c2ncc3nc(-c4cc(F)cc(F)c4)c(=O)n(-c4ccccc4)c3n2)CC1 > 9.22 µM
O=c1c(-c2ccc(Cl)cc2)nc2cnc(Oc3ccccc3)nc2n1C1CC1 > 9.22 µM
COc1cccc(-c2nc(N3CCN(C)CC3)c3ccccc3n2)c1 > 46 µM
CN1CCN(c2ncc3nc(-c4ccccc4)c(=O)n(-c4ccccc4)c3n2)CC1 > 9.22 µM
COc1ccc(-n2c(=O)cnc3cnc(N4CCNCC4)nc32)cc1 > 9.22 µM
O=c1cnc2cnc(N3CCNCC3)nc2n1Cc1ccc(F)cc1 > 9.22 µM
Cc1noc(C)c1-c1nc(N2CCNCC2)c2ccccc2n1 > 46 µM
CN(C)c1ccc(-c2nccc(NCCN3CCOCC3)n2)cc1 > 46 µM
COCCn1c(=O)c(-c2ccc(OC)cc2)nc2cnc(N3CCNCC3)nc21 > 9.22 µM
Cc1ccccc1-c1nc(N2CCN(C)CC2)c2ccccc2n1 > 46 µM
COc1ccc(-n2c(=O)c(-c3ccccc3)nc3cnc(N4CCNCC4)nc32)cc1 > 9.22 µM
Cn1c(=O)c(CCc2ccccc2)nc2cnc(OCc3ccccc3)nc21 > 9.22 µM
COc1ccc(-c2nc3cnc(N4CCNCC4)nc3n(-c3ccccc3)c2=O)cc1 > 9.22 µM
COc1ccc(Oc2ncc3nc(-c4ccccc4)c(=O)n(C4CC4)c3n2)cc1 > 9.22 µM
